# Source: PubChem BioAssay
# “And” between values parts separate entries of the source, which are not always exact repeats. Equal values may be shown once. For some of these results: Entries with a potency or affinity are not part of this list. The source holds several records for some structures; these can differ, active in one and inactive in another. The source made the active and inactive calls. Unless noted, the rule behind the calls is not given here.
# Legend:
# [1] = antimalarial activity against Dd2 strain (AID 2302;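 active = growth inhibition above 50% at the single 2 µM test dose, taken to imply half-maximal potency below 2 µM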;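 note: 0% = DMSO untreated growth and 100% = chloroquine plus artemisinin killed control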); conditions: P. falciparum Dd2 in RBCs, LDH growth readout, 72 h; at 2 µM; stronger effect = higher value
# [2] = human hepatoma cell viability loss – ATP luminescence, cytotoxicity control for P. falciparum antimalarial project, primary screen (AID 2303;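 active = inhibition above 50%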;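 note: 0% = DMSO wells and 100% = digitonin-killed cells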); conditions: HepG2 viability, 24-48 h, at 10 µM, stronger effect = higher value
# [3] = target: L-lactate dehydrogenase (Plasmodium falciparum (isolate CDC / Honduras)) (UniProt Q27743); assay: PfLDH activity inhibition – cell lysate, 3D7 strain, counter-screen for P. falciparum growth inhibition project (AID 2304);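 note: 0% = vehicle and 100% = reference inhibitor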; conditions: P. falciparum 3D7 crude extract, LDH APAD/NBT absorbance; at 2 µM; stronger effect = higher value
# L-lactate dehydrogenase (Plasmodium falciparum (isolate CDC / Honduras)), sequence (Q27743 whole entry, looked up): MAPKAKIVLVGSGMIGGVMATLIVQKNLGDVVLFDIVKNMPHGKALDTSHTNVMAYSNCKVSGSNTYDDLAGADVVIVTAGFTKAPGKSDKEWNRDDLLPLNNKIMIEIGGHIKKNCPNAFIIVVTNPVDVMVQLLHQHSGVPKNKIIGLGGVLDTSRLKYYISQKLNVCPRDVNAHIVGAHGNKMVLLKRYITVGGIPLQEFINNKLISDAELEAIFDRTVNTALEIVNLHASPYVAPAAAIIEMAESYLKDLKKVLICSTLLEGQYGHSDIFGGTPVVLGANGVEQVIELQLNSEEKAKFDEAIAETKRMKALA
# [4] = inhibition of 3D7 malaria parasite growth – strain 3D7 (AID 2306);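 note: 0% = DMSO wells and 100% = chloroquine plus artemisinin control wells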; conditions: P. falciparum 3D7 erythrocytic growth, LDH absorbance, 72 h; at 2 µM; stronger effect = higher value
# [5] = target: Calcium-dependent protein kinase 1 (Plasmodium falciparum (isolate 3D7)) (UniProt P62344); assay: PfCDPK1 kinase inhibitors, biochemical, TCAMS library (AID 1159585; cut-off not given, nearly all actives have IC50 up to about 0.98 µM;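 note: inhibitors leave more ATP so luminescence rises with inhibition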); conditions: recombinant PfCDPK1, Kinase-Glo ATP depletion luminescence
# Calcium-dependent protein kinase 1 (Plasmodium falciparum (isolate 3D7)), sequence (P62344 whole entry, looked up): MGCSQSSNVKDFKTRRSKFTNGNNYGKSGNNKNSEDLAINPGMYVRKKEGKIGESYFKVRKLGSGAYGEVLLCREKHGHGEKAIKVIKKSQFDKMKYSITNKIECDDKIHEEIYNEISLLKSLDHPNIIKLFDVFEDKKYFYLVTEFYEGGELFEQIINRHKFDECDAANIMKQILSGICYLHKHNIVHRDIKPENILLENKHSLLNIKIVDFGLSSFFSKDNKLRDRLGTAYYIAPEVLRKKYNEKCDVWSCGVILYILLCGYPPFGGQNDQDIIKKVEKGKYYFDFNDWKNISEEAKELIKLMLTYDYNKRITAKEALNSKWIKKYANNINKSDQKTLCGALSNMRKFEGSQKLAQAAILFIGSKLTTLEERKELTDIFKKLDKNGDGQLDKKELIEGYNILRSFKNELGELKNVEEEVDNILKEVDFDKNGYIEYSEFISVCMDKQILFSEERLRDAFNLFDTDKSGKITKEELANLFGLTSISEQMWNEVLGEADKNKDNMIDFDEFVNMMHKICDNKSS
# [6] = target: Plasmodium falciparum protein kinase 6 (PK6, PF3D7_1337100) (UniProt Q8IDW1); assay: PfPK6 kinase inhibitors, biochemical, TCAMS library (AID 1159586); conditions: recombinant PfPK6, Kinase-Glo ATP depletion luminescence
# Plasmodium falciparum protein kinase 6 (PK6, PF3D7_1337100), sequence (Q8IDW1 1-305): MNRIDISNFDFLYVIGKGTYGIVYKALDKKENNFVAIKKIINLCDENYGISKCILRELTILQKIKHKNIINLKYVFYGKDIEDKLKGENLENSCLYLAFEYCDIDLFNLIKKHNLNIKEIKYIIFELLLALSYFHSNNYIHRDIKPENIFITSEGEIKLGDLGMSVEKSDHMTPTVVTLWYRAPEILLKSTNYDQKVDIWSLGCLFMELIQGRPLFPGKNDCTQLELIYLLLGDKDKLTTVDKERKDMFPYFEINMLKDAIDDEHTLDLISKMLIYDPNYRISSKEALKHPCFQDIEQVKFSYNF
# [7] = target: Protein kinase 7 (PK7), Plasmodium falciparum 3D7 (PF3D7_0213400) (UniProt Q7YTF7); assay: inhibition of Plasmodium PK7 catalytic activity – biochemical, TCAMS antimalarial set, Kinase-Glo luminescence (AID 1159587); conditions: recombinant PfPK7, Kinase-Glo ATP depletion luminescence
# Protein kinase 7 (PK7), Plasmodium falciparum 3D7 (PF3D7_0213400), sequence (Q7YTF7 1-343): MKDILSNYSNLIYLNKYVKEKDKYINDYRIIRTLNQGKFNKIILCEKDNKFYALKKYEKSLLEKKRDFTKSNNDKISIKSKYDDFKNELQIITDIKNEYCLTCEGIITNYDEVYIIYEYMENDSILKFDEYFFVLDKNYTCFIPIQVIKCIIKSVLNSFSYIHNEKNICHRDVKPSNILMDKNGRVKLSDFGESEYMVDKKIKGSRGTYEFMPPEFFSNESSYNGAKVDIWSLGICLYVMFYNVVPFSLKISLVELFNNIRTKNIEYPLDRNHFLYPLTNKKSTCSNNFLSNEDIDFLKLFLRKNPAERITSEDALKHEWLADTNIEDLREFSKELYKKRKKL
# [8] = target: Calcium-dependent protein kinase 4 (Plasmodium falciparum (isolate 3D7)) (UniProt Q8IBS5); assay: PfCDPK4 kinase inhibitors, biochemical, TCAMS library (AID 1159588; cut-off not given, nearly all actives have IC50 up to about 0.91 µM); conditions: recombinant PfCDPK4, Kinase-Glo ATP depletion luminescence
# Calcium-dependent protein kinase 4 (Plasmodium falciparum (isolate 3D7)), sequence (Q8IBS5 whole entry, looked up): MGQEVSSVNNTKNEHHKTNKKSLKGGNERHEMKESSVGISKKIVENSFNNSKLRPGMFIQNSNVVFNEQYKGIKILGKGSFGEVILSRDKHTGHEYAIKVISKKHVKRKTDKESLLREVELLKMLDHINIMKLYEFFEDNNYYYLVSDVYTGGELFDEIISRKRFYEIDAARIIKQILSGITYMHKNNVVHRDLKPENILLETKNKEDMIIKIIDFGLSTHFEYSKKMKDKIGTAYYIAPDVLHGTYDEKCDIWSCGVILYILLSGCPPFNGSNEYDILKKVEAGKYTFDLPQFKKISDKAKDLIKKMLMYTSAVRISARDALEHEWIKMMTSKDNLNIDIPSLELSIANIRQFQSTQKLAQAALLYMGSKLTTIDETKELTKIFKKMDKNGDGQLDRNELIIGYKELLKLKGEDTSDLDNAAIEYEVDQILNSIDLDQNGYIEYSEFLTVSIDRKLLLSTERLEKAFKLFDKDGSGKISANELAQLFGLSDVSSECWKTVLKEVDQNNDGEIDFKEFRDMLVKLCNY
Structure (SMILES),growth inhibition [1],inhibition [2],inhibition [3],growth inhibition [4],outcome [5],outcome [6],outcome [7],outcome [8]
CSc1ccc(C[C@@H](C)NC[C@H](O)c2cccc(Cl)c2)cc1,96% (active),8% (inactive),2% (inactive),97% (active),inactive,inactive,inactive,inactive
CC[C@H]1CN2CC[C@H]1C[C@H]2[C@H](O)c1cc(-c2ccccc2F)nc2ccc(OC)cc12,98% (active),13% (inactive),1% (inactive),99% (active),inactive,inactive,inactive,inactive
CC(=O)Nc1ccc(CN2CCC(N(C)c3cc(NC(=O)c4cccc(F)c4)ccn3)CC2)cc1,-1% (inactive),4% (inactive),2% (inactive),85% (active),inactive,inactive,inactive,inactive
Cc1[nH]c2ccccc2c1C1=CCN(CCCCCNC(=O)/C=C/c2ccc(Cl)c(Cl)c2)CC1,89% (active),28% (inactive),-1% (inactive),97% (active),inactive,inactive,inactive,inactive
COc1ccc(CN(C2CC2)C(C)C(=O)c2[nH]c(C)c(C(C)=O)c2C)cc1 (centres undefined),64% (active),40% (inactive),-3% (inactive),98% (active),inactive,inactive,inactive,inactive
CCCCCCC(C)(C)c1cc(O)c2c3c(c(=O)oc2c1)CCN(Cc1ccccc1)C3,99% (active),3% (inactive),6% (inactive),100% (active),inactive,inactive,inactive,inactive
O=C(/C=C/c1ccccc1O)NC1CCC(CN2CCC(c3c[nH]c4ccccc34)CC2)CC1 (centres undefined),73% (active) and 45% (inactive),11% (inactive) and 22% (inactive),-1% (inactive) and 5% (inactive),101% (active) and 103% (active),inactive,inactive,inactive,inactive
NCC(=O)c1cc2c(cc1N)OCCO2,42% (inactive),64% (active),0% (inactive),89% (active),inactive,inactive,inactive,inactive
